Laboratory results taken from the supplement of paper PMC11732987, “Enantioselective OTUD7B fragment discovery through chemoproteomics screening and high-throughput optimisation” (Communications Chemistry, 2025).

Assays:
Assay in all cases: log2 ratio of Biotin-Ahx-Ub-VS probe labelling (fragment/DMSO); higher = less target engagement (more negative = stronger competition), active = hit call of the paper (q ≤ 0.05, log2 ratio ≤ -1)
Details in all cases: compound concentration: 200 uM; treatment time: 3 h
USP34 = USP34 (UniProt Q70CQ2)
Outline: (§1)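 Triplicate samples of HEK293T lysate, 495 µg each, received fragment at 200 µM or vehicle for 3 h, followed by Biotin-Ahx-Ub-VS (0.5 µM final) for 1 h. After NeutrAvidin enrichment of labelled DUBs and LysC/trypsin digestion, peptides were run by diaPASEF LC-MS/MS. The values are average log2 fragment/vehicle ratios from global-median-normalised Spectronaut label-free quantities, tested by unpaired t-test on proteins having ≥2 unique peptides.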

USP36 = target: T1, USP36 (UniProt Q9P275)
T1 sequence (whole entry): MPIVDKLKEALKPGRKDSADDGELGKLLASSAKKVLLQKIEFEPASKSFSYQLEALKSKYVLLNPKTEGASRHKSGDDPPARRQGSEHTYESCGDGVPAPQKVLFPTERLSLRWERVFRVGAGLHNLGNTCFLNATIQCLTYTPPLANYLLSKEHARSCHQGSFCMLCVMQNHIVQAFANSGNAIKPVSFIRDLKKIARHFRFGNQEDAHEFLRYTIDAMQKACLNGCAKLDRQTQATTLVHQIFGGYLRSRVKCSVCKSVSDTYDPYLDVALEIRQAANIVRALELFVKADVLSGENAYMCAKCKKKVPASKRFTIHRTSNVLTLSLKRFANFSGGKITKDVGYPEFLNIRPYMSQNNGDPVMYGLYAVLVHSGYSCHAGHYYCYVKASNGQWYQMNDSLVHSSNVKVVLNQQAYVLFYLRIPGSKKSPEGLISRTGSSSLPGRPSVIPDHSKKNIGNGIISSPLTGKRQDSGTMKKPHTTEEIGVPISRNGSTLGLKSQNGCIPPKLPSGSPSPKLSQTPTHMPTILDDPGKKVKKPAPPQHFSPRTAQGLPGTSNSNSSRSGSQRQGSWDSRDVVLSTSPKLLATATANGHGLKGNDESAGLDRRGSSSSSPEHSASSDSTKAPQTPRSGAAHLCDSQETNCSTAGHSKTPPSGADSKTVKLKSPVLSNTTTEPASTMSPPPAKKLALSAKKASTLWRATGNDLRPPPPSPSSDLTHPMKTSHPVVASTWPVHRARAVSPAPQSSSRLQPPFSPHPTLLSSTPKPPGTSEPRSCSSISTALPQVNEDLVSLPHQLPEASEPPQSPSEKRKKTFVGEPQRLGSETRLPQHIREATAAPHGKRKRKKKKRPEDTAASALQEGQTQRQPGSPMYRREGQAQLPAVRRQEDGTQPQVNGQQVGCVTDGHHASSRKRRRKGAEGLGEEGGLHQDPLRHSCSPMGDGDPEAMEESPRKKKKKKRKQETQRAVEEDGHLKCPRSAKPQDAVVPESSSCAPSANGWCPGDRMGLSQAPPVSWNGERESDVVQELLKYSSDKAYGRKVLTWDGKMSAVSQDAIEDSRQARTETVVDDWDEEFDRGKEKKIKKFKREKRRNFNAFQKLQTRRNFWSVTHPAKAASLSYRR
Outline: as §1

USP38 = target: T2, USP38 (UniProt Q8NB14)
T2 sequence (whole entry): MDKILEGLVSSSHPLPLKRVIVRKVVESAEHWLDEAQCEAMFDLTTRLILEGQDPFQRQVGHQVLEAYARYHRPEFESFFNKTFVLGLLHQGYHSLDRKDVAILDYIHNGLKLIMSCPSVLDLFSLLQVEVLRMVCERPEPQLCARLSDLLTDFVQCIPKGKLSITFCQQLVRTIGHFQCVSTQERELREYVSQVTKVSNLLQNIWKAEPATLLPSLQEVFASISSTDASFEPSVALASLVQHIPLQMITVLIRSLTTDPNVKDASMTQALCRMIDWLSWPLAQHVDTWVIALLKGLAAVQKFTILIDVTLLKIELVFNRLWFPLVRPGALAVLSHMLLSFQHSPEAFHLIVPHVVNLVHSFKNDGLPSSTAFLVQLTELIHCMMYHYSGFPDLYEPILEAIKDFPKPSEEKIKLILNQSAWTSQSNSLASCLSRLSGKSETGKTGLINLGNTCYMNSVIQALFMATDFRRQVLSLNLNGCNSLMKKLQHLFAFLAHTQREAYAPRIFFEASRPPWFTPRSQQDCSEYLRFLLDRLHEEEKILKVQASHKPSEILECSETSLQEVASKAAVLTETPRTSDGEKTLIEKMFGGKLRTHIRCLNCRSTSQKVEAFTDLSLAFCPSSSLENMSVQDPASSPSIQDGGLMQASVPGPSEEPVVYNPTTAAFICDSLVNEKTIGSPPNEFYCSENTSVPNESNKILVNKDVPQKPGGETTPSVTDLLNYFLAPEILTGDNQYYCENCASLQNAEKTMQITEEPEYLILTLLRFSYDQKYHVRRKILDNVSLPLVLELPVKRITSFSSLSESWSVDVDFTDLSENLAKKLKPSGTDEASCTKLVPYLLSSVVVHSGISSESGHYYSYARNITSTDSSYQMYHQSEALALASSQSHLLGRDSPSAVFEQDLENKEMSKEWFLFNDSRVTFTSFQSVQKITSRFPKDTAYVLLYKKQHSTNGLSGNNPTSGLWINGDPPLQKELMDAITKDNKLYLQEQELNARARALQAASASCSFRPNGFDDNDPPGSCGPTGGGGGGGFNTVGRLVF
Outline: as §1

USP39 = target: T3, USP39 (UniProt Q53GS9)
T3 sequence (whole entry): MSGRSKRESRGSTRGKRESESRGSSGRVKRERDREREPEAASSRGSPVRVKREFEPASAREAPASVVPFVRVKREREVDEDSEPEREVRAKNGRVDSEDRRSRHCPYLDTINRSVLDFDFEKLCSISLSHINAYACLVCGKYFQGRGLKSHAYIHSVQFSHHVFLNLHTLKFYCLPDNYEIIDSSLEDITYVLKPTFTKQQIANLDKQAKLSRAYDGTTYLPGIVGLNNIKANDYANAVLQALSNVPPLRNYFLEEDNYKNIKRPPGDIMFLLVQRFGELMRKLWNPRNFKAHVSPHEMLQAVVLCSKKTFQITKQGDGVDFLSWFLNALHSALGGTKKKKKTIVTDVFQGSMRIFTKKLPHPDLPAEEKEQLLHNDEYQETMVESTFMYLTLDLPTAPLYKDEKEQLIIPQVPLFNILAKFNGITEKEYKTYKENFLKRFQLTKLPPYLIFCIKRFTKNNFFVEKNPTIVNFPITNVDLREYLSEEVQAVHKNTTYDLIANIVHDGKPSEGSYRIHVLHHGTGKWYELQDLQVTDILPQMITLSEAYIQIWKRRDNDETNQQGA
Outline: as §1

USP4 = target: T4, USP4 (UniProt Q13107)
T4 sequence (whole entry): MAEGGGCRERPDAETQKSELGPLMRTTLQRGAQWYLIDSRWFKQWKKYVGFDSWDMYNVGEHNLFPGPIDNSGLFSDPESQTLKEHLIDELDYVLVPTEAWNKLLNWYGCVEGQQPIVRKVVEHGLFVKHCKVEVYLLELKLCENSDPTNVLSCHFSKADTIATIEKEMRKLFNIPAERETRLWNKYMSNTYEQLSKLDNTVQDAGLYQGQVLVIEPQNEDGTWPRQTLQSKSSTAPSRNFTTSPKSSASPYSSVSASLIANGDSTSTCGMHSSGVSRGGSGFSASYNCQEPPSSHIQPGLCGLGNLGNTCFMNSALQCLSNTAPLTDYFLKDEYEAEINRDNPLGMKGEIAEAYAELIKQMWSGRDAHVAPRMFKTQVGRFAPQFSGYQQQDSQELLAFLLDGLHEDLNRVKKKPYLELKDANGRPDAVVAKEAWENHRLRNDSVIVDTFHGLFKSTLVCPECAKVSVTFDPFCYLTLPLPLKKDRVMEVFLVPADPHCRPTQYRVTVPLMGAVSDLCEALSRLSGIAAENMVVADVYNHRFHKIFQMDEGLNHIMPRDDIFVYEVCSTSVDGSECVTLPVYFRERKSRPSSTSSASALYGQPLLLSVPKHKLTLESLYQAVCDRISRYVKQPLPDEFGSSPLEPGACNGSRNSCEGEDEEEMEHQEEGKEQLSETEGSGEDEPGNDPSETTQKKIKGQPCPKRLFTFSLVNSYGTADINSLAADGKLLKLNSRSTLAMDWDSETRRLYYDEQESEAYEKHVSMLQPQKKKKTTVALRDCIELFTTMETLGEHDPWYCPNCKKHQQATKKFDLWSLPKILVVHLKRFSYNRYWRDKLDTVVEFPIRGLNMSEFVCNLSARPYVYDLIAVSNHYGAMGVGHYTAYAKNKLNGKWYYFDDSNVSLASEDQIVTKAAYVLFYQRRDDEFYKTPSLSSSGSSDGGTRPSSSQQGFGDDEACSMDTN
Outline: as §1

Measured: log2 ratio of Biotin-Ahx-Ub-VS probe labelling

USP34, sequence (Q70CQ2 whole entry, the tested form may be a part): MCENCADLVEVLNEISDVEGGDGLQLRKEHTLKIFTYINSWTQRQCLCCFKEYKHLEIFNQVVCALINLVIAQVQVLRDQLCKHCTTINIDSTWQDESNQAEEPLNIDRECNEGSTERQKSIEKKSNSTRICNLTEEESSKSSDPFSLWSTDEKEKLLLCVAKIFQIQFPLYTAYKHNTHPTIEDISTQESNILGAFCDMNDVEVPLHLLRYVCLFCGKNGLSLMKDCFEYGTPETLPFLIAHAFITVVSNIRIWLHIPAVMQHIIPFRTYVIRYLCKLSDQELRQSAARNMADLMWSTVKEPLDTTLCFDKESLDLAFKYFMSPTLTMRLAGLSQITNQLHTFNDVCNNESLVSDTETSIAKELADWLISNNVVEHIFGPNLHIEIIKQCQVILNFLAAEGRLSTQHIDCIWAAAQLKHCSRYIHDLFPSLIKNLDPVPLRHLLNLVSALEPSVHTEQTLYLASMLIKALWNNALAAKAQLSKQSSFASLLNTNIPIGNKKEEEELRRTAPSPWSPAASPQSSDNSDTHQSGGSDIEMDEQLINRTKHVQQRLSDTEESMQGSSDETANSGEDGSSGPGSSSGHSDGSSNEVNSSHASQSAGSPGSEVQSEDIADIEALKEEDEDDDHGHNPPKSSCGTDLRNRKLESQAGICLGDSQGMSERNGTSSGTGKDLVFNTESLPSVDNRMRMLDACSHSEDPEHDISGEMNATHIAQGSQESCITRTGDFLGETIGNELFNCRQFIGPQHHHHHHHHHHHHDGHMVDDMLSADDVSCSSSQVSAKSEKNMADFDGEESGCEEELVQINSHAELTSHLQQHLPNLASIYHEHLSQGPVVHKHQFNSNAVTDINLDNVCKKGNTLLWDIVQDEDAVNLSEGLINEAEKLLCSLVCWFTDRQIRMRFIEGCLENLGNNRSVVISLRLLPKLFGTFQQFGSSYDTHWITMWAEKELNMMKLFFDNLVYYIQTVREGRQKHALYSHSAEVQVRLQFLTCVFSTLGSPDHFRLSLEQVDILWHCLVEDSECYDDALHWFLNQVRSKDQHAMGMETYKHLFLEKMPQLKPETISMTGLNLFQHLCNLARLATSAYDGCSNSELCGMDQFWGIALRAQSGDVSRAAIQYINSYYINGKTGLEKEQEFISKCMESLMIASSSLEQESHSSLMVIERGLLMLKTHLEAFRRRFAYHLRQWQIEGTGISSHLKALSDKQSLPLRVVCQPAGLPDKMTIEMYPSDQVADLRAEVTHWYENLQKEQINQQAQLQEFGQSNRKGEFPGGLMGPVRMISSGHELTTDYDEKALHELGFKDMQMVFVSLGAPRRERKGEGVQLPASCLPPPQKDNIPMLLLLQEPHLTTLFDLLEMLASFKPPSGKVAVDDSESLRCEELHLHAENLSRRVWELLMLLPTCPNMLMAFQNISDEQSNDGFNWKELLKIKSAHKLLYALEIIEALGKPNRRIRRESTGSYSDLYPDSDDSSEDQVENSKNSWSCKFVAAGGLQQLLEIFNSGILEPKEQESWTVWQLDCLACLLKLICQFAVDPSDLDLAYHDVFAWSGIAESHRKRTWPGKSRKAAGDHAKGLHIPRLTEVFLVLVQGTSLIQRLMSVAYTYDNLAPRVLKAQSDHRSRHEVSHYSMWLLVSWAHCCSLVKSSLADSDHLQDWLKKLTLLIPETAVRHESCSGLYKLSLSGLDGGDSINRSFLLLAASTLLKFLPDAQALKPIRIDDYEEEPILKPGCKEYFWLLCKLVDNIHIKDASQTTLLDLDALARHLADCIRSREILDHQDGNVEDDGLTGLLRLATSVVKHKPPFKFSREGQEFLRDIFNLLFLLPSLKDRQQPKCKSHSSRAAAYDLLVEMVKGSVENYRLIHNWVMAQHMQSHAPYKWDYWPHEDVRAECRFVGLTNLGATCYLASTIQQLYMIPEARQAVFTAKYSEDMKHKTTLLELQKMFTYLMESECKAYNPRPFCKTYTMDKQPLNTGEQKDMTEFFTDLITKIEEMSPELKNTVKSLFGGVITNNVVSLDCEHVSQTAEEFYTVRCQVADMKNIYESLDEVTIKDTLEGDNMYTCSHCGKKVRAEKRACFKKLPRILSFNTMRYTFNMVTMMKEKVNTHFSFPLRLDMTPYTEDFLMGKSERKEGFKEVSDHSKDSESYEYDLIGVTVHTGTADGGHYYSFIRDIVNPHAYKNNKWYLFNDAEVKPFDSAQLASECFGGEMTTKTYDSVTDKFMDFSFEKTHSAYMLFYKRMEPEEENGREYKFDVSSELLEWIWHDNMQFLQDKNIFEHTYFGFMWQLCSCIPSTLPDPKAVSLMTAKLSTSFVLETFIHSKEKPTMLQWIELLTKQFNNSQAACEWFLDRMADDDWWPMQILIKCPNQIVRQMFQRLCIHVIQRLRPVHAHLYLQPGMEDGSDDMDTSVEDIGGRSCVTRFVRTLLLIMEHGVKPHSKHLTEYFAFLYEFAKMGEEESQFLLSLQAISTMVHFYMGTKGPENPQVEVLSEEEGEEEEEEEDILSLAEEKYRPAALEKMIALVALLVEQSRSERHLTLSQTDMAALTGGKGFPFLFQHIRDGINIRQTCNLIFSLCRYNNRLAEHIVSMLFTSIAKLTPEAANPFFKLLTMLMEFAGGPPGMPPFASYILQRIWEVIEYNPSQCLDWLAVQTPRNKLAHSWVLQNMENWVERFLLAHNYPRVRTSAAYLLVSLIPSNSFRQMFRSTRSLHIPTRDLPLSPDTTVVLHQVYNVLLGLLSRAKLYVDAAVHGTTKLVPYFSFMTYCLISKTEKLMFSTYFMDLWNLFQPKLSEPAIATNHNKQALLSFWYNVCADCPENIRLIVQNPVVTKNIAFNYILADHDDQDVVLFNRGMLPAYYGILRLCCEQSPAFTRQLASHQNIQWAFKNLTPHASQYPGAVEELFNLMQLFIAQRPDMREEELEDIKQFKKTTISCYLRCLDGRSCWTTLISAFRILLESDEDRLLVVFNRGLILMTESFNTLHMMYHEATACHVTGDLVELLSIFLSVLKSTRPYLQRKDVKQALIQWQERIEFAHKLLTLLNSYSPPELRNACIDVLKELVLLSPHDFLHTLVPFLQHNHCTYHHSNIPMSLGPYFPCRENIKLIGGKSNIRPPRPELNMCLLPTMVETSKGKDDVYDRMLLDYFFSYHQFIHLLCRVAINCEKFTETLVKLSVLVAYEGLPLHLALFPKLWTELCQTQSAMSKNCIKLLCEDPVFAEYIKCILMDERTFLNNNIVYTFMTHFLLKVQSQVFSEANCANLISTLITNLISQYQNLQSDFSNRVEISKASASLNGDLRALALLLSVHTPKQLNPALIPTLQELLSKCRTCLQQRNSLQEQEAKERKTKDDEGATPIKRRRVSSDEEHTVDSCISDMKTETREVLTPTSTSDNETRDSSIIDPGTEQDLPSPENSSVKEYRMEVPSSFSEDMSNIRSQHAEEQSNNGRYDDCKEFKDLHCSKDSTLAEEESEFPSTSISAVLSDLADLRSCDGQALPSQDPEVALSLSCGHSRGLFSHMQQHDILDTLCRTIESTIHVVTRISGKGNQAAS

O=C(CCl)NC1(c2ccc3c(c2)OCCO3)CCCC1
inactive: USP34 -0.146 | USP36 -0.197 | USP38 -0.013 | USP39 0.277 | USP4 -0.0625
